The results in this text go back to PubChem BioAssay (NCATS).

Results filed as inconclusive are left out. A number with no mark means an inactive call. The source made the active and inactive calls. The call rests on the fitted dose curve; in most records, active means well fitted cell-killing curve with a large enough effect; inconclusive means small, poorly fitted or top-dose-only effect, or effect the other way; inactive means no such curve, though single readings can be large or run the other way.
Potency means the concentration at half of the fitted maximal effect.

The experiment is described as follows: Quantitative High-Throughput drug screen in 47 multiple myeloma cell lines against the NCATS MIPE library collection: MM1R_ATCC cell viability assay (AID 1918981). Further: nearly all actives have a fitted effect of over 35% in size. The settings on record: MM1R multiple myeloma cells, CellTiter-Glo viability, 48 h; series mostly up to 45.8 µM; viability (% of control): at the top concentration. From the text:
PI: Beverly A. Mock Ph.D.
Laboratory of Cancer Biology and Genetics,
Center for Cancer Research, National Cancer Institute,
National Institute of Health, Bethesda, Maryland
Drug resistance and disease progression are common in multiple myeloma (MM) patients, underscoring the need for new therapeutic combinations. […] We hypothesized that effective combinations would reduce MYC expression and enhance p16 activity. […] These preclinical data identify potentially useful drug combinations for evaluation in drug-resistant MM and reveal potential mechanisms of combined drug sensitivity.
Described herein is the primary MIPE qHTS used to cherrypick compounds. Validated compounds were then further tested for potential synergistic activiy.
[1] Peat TJ, Gaikwad SM, Dubois W, Gyabaah-Kessie N, Zhang S, Gorjifard S, Phyo Z, Andres M, Hughitt VK, Simpson RM, Miller MA, Girvin AT, Taylor A, Williams D, D'Antonio N, Zhang Y, Rajagopalan A, Flietner E, Wilson K, Zhang X, Shinn P, Klumpp-Thomas C, McKnight C, Itkin Z, Chen L, Kazandijian D, Zhang J, Michalowski AM, Simmons JK, Keats J, Thomas CJ, Mock BA. Drug combinations identified by high-throughput screening promote cell cycle transition and upregulate Smad pathways in myeloma. Cancer Lett. 2023 Aug 1;568:216284. doi: 10.1016/j.canlet.2023.216284. Epub 2023 Jun 24. PMID: 37356470; PMCID: PMC10408729.
SEQUENCE No. (e.g., 1, 2, 3, etc.); […] (e.g., Cells, Incubation, Reagent, etc.); VALUE and DESCRIPTION.
1; Cells; 5 uL; white, solid bottom 1536-well Greiner assay plate.
2; Compounds; 23 nL; Kalypsis pin tool (Wako USA) equipped with a 1536-well pin head to transfer to the assay plates.
3; Incubation; 48 hours; 37C incubation.
4; Reagent;5uL; CellTiter Glo (Promega).
5; Detector; 425V; Luminescence; Viewlux PerkinElmer.
NOTES (numbers refer to Sequence numbers above)
1. The cell-based screening methods employed in this study were like those previously published. Briefly, the corresponding myeloma cell lines were screened in 1,536-well plates with 500 cells, 5-uL per well for inhibition of cell viability (assessed by measuring ATP levels with CellTiterGlo).
2. NCATS MIPE 4.0 library of approved and investigational drugs were added using the Kalypsis pin tool. Wells treated with DMSO only for 100% viability and media only for 0% viability were used as controls.
3. The assay plates were covered and incubated for 48 hours in a 37C, 5% CO2 incubator with controlled humidity.
4. After 48 hours, CellTilter-GloTM luminescent substrate mix (Promega) reagent was added to the assay plate and plates we incubated for 5 min at room temperature.
5. Signal was measured as median relative luminescence units on a ViewLux (PerkinElmer) multiplate reader.
[1] Heske CM, Davis MI, Baumgart JT, Wilson K, Gormally MV, Chen L, Zhang X, Ceribelli M, Duveau DY, Guha R, Ferrer M, Arnaldez FI, Ji J, Tran HL, Zhang Y, Mendoza A, Helman LJ, Thomas CJ. Matrix Screen Identifies Synergistic Combination of PARP Inhibitors and Nicotinamide Phosphoribosyltransferase (NAMPT) Inhibitors in Ewing Sarcoma. Clin Cancer Res. 2017 Dec 1;23(23):7301-7311. doi: 10.1158/1078-0432.CCR-17-1121. Epub 2017 Sep 12. PMID: 28899971; PMCID: PMC6636827.
For orientation: In ATP-based viability assays light output follows the ATP content of the culture.
In the case of `CC(C=CC1=C(C)CCCC1(C)C)=CC=CC(C)=CC(=O)Nc1ccc(O)cc1`, the Potency was 17100 nM (active).

As to `NC(=O)N1CCC(CC(=O)N2CCC([C@H]3c4ncc(Br)cc4CCc4cc(Cl)cc(Br)c43)CC2)CC1`, the Potency is 20900 nM (active).

As for `CC(C)(C)c1nc2c3cc[nH]c(=O)c3c3cc(F)ccc3c2[nH]1`, the Potency is 2640 nM (active).

In the case of `N#CC(=C(O)c1ccc(Cl)cc1Cl)c1nc2cc(Cl)ccc2c(=O)[nH]1`, the “viability (% of control)” value is 104%.

For the molecule `C[C@]12CC[C@@H]3c4ccc(O)cc4CC[C@H]3[C@H]1CC[C@H]2O`, the Potency is 14800 nM (active).

Take `CC(=O)N[C@@H]1[C@H](O[C@@H]2c3ccc(c(Cl)c3)Oc3cc4cc(c3O[C@H]3O[C@H](CO)[C@@H](O)[C@H](O)[C@H]3NC(=O)CCCCCCCC(C)C)Oc3ccc(cc3Cl)C[C@H]3NC(=O)[C@H](N)c5ccc(O)c(c5)Oc5cc(O)cc(c5)[C@H](NC3=O)C(=O)N[C@H]4C(=O)N[C@H]3C(=O)N[C@@H]2C(=O)N[C@@H](C(=O)O)c2cc(O)cc(O[C@H]4O[C@H](CO)[C@@H](O)[C@H](O)[C@H]4O)c2-c2cc3ccc2O)O[C@H](CO)[C@@H](O)[C@@H]1O`: the “viability (% of control)” value is 123%.

Regarding `C=C(C)[C@@H]1CC[C@]2(C(=O)O)CC[C@]3(C)[C@H](CC[C@@H]4[C@@]5(C)CC[C@H](O)C(C)(C)[C@@H]5CC[C@]43C)[C@@H]12`, the “viability (% of control)” value was 92.9%.

Take `CN(C)CCN1C(=O)c2cccc3cc(N)cc(c23)C1=O`: the Potency is 9350 nM (active).

For `Cc1cc(C(=O)NOCCO)c(Nc2ccc(I)cc2F)n(C)c1=O`, the “viability (% of control)” value was 105%.

Consider `C[C@H](CCC(=O)O)[C@H]1CCC2C3C[C@H](O)[C@@H]4C[C@H](O)CC[C@]4(C)C3CC[C@@]21C` (stereo not given in full), for which the “viability (% of control)” value was 104%.

For `CCC(C(=O)O)C1CCC(C)C(C(C)C(O)C(C)C(=O)C(CC)C2OC3(C=CC(O)[C@@]4(CC[C@](C)(C5CC[C@@](O)(CC)C(C)O5)O4)O3)C(C)CC2C)O1` (stereo not given in full), the Potency was 3720 nM (active).

With `CC(C)(O)CC[C@@H](O)[C@](C)(O)[C@H]1CC[C@@]2(O)C3=CC(=O)[C@@H]4C[C@@H](O)[C@@H](O)C[C@]4(C)[C@@H]3CC[C@]12C`, the “viability (% of control)” value was 88.9%.

`COc1cc([C@@H]2c3cc4c(cc3[C@H](O)[C@H]3COC(=O)[C@@H]23)OCO4)cc(OC)c1OC`: the Potency was 526 nM (active).

Turning to `NC(=O)c1ncn([C@@H]2O[C@H](CO)[C@@H](O)[C@@H]2O)c1O`, the “viability (% of control)” value was 124%.

As to `CC(=O)N1CCN(c2ccc(OCc3nn(C)c(C)c3-c3cccc4c(CCCOc5cccc6ccccc56)c(C(=O)O)n(Cc5cccnc5)c34)cc2)CC1`, the Potency was 1050 nM (active).

Consider `c1coc(CNc2ncnc3nc[nH]c23)c1`, for which the “viability (% of control)” value was 115%.

Regarding `C=CCNC1=C2C[C@@H](C)C[C@H](OC)[C@@H](O)[C@@H](C)C=C(C)[C@H](OC(N)=O)[C@@H](OC)C=CC=C(C)C(=O)NC(=CC1=O)C2=O`, the Potency is 1320 nM (active).

Consider `O=S(=O)(O)CCSSCCS(=O)(=O)O`, for which the “viability (% of control)” value is 125%.

`C#C[C@]1(O)CC[C@@H]2[C@@H]3CCc4cc(O)ccc4[C@H]3CC[C@@]21C`: the Potency is 20900 nM (active).

For the molecule `COc1ccc(Nc2cc(-c3cnc(N)nc3)nc(N3CCOCC3)n2)cn1`, the Potency was 1660 nM (active).

As to `CC(=O)NCC(=O)N1[C@H]2CC[C@H]1c1cc(Nc3ncc(C(F)(F)F)c(NC4CCC4)n3)ccc12`, the Potency is 2350 nM (active).

Take `C[C@H](O)[C@@H]1C(=O)N2C(C(=O)O)=C(S[C@@H]3CN[C@H](CNS(N)(=O)=O)C3)[C@@H](C)[C@@H]12`: the “viability (% of control)” value is 120%.

Regarding `COc1cc(N2CCC(C(N)=O)CC2)ccc1Nc1nc(N)c(Cl)c(Nc2ccccc2S(=O)(=O)C(C)C)n1`, the Potency is 1180 nM (active).

With `Cc1onc(-c2ccccc2)c1C(=O)N[C@@H]1C(=O)N2[C@@H](C(=O)O)C(C)(C)S[C@@H]12`, the “viability (% of control)” value was 125%.

As for `c1ccc(CNc2nc(NCc3ccccc3)c3ccccc3n2)cc1`, the Potency was 26400 nM (active).

As to `O=C(Nc1cccc(Nc2ncc(Br)c(NCCc3cnc[nH]3)n2)c1)N1CCCC1`, the Potency was 14800 nM (active).

In the case of `C[C@@H](NCc1cc2ccccc2[nH]1)c1cccc2ccccc12`, the “viability (% of control)” value is 130%.

As to `N#Cc1c(NC(=O)c2cccc3ccccc23)sc2c1CCCC2`, the Potency is 743 nM (active).

As for `Cc1nc(NC(=O)N2CCC[C@@H]2C(N)=O)sc1-c1ccnc(C(C)(C)C(F)(F)F)c1`, the Potency is 1660 nM (active).

Turning to `Cc1ncc(-c2ccnc(Nc3ccc(S(C)(=O)=O)cc3)n2)n1C(C)C`, the Potency is 2350 nM (active).

For the molecule `CCNC(=O)c1cc2c(-c3cc(OCCN4CCCC4)c(Cl)cc3Cl)nc(N)nc2s1`, the Potency was 2090 nM (active).

`COc1cc([C@@H]2c3cc4c(cc3[C@@H](O[C@@H]3O[C@@H]5CO[C@@H](c6cccs6)O[C@@H]5[C@H](O)[C@@H]3O)[C@H]3COC(=O)[C@H]23)OCO4)cc(OC)c1O`: the Potency is 74.3 nM (active).

With `COc1ccnc2[nH]cc(C(=O)C(=O)N3CCN(C(=O)c4ccccc4)C[C@@H]3C)c12`, the “viability (% of control)” value was 108%.

Turning to `N#Cc1cc(NC(=O)Nc2nnc(-c3ccncc3)s2)ccc1-c1cn[nH]c1`, the “viability (% of control)” value was 110%.

For the molecule `CC(=O)O[C@H]1C[C@@H]2CC[C@H]3[C@H]4C[C@H]([N+]5(C)CCCCC5)[C@@H](OC(C)=O)[C@@]4(C)CC[C@@H]3[C@@]2(C)C[C@H]1N1CCCCC1`, the “viability (% of control)” value was 120%.

In the case of `CC(C)(C)[C@H](NC(=O)c1ccc(N)c(Cl)c1)C(=O)N1CCC[C@@H]1C(=O)N[C@H](C#N)CC(=O)O`, the viability (% of control) is 128% [at 3.51 µM].

As for `COC[C@H](NC(=O)c1cnc(C)s1)C(=O)N[C@@H](COC)C(=O)N[C@@H](Cc1ccccc1)C(=O)[C@@]1(C)CO1`, the Potency is 41.8 nM (active).

Take `CCCNC(=O)[C@H]1O[C@H]1C(=O)N[C@H](C(=O)N1CCC[C@@H]1C(=O)OC)C(C)CC` (stereo not given in full): the Potency was 2350 nM (active).

For `CN1CCCN(C(=O)c2cccc(-c3ccc(C=C4C(=O)Nc5ccc(Cl)cc54)o3)c2)CC1`, the Potency was 5900 nM (active).

Take `COc1cc(O)c2c(c1)C1OC1C[C@H](O)[C@H](O)C(=O)C=CC[C@H](C)OC2=O` (stereo not given in full): the Potency is 2640 nM (active).
